The full list was thinned out, with hits kept by preference.
TDP1 cell CPT: DT40-hTDP1 cell growth loss with CPT; Potency, µM (top dose mostly 46.2 µM), without a hit: at the highest dose activity change, negative = growth inhibition, most hits filed as inhibitors; AID 686979; actives 12% (n = 420,000); chicken DT40 Tdp1-/-;hTDP1 cells + 20 nM CPT, ATP luminescence, 48 h; further: potency means the concentration at half of the fitted maximal effect; nearly all actives have a fitted effect of over 55% in size
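Chicken DT40 Tdp1-/- cells stably complemented with human TDP1 were seeded at 400 cells/well in medium containing 20 nM camptothecin, exposed to pin-transferred compounds, and grown at 37 °C for at least 48 hr. Viability was read as ATP luminescence.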
HT1080-NT tox: kills 2HG-producing HT-1080-NT fibrosarcoma cells; HT-1080-NT fibrosarcoma viability, CellTiter-Glo ATP luminescence, 48 h; Potency, µM (top dose mostly 46.1 µM), inactives show at the top dose activity, negative = less viability, hits mostly cytotoxic; actives 1.6% (n = 360,000); AID 686970;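 further: NT is the 2HG producing partner of a matched IDH1 knockdown line; potency means the concentration at half of the fitted maximal effect; 0% = DMSO-treated cells and -100% = media-only wells without cells; nearly all actives have a fitted effect of over 55% in size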
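Toxicity toward the 2HG-producing NT line was scored as %Activity, normalised to DMSO and no-cell wells, from CellTiter-Glo luminescence after 48 hours' treatment.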
IL-1B inflam inh: inflammasome signaling inhibition, IL-1 beta readout | THP-1 LPS/ATP IL-1B secretion, AlphaLISA, 16 h; hits give low values | actives 4.7% (n = 360,000) | AID 743279 | activity change, % at 57.5 µM; in the data active means activity change below about -50%; inconclusive means mostly about -30% to -49%
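THP-1 cells pretreated 1 hr with compounds (up to 57.5 uM final), then stimulated with LPS (250 ng/mL final) plus ATP (1.25 mM final); secreted IL-1B measured by AlphaLISA after 16 hr, decreased signal indicating inhibition.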
12-LOX inh: blocks human arachidonate 12S-lipoxygenase; Potency, µM (doses to about 108 µM), for the others: top-dose activity change, negative = inhibition, most hits filed as inhibitors; P18054; purified 12hLO, xylenol orange hydroperoxide absorbance; actives 1.1% (n = 580,000); AID 1671190; further: potency means the concentration at half of the fitted maximal effect
Target sequence (P18054 whole entry, looked up): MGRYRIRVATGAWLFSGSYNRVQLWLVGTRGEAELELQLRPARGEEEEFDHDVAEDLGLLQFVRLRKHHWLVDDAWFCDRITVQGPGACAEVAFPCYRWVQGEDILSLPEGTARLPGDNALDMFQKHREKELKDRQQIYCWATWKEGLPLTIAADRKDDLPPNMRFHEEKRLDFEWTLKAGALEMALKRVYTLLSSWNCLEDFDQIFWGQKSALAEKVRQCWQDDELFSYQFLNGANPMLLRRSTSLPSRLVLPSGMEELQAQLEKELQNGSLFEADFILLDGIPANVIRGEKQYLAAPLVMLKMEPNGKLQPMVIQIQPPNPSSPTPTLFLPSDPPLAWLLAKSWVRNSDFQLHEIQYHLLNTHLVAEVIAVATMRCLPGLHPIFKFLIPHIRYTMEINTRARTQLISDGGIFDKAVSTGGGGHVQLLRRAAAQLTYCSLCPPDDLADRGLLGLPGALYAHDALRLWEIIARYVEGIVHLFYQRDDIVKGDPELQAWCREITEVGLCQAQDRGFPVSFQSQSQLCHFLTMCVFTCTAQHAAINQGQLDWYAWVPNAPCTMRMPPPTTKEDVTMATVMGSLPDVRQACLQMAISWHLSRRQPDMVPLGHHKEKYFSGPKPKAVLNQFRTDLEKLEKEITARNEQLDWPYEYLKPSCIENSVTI
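Purified human 12hLO (150 nM final) in 25 mM Hepes, 0.01% Triton X-100, pH 7.0 was preincubated 15 min at room temperature with compound. Then 40 uM arachidonic acid was added, 30 min. Hydroperoxide was read by Fe-XO absorbance ratio 573/405 nm.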
DT40 TDP1 no CPT: qHTS for Inhibitors of human tyrosyl-DNA phosphodiesterase 1 (TDP1): qHTS in cells in absence of CPT | Potency, µM (doses to about 46.2 µM), without a hit: top-dose activity change, negative = growth inhibition, usual class: inhibitors | DT40 Tdp1-/- hTDP1 cells, no CPT, ATP luminescence, 48 h | actives 15% (n = 420,000); further: potency means the concentration at half of the fitted maximal effect; nearly all actives have a fitted effect of over 55% in size
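Readout: luminescence from CellTiter-Glo after 30 min in the dark at RT. Cells: DT40 Tdp1-/- with stable hTDP1, 400/well. Exposure: compounds alone, ≥48 hr, 37 °C.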
HT1080 IDH1KD tx: HT-1080 IDH1 knockdown cell toxicity (counter line); HT-1080 IDH1 knockdown viability, ATP luminescence, 48 h; Potency, µM (series often up to 46.1 µM), for inactives: top-dose activity, negative = toxicity, hits mostly cytotoxic; actives 2% (n = 360,000); AID 686971;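 further: potency means the concentration at half of the fitted maximal effect; 0% = DMSO wells and -100% = cell-free medium wells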
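Viability of IDH1-knockdown HT-1080 fibrosarcoma cells was assessed by CellTiter-Glo after 48 h at 37 °C with titrated compound; concentration-effect curves were classified by fit quality and response size.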
An asterisk follows results filed as active; u = inconclusive; x = not tested or not shown; ! = repeats disagree; [ ] = another dose, or the depositor's remark. Unless noted, the call rests on the fitted dose curve; in most records, active means well fitted curve in the direction sought with a large enough effect; inconclusive means small, poorly fitted or top-dose-only effect, or another doubt; inactive means no such curve, though single readings can be large; an effect the other way counts as inactive or inconclusive. Unless noted, on the % scale 0 is the no-effect control and ±100 the full control effect.

SMILES | TDP1 cell CPT | HT1080-NT tox | IL-1B inflam inh | 12-LOX inh | DT40 TDP1 no CPT | HT1080 IDH1KD tx
Cc1ccc(C)c(Cn2c3ccccc3c3cnn(CC(=O)NC4CCCCCC4)c(=O)c32)c1 | u | x | x | -11% | 13µM* | x
O=C(NC(c1ccccc1)c1cc2ccccc2o1)C1CC1 (stereo unspecified) | x | x | x | 6% | x | x
C=C(C)C1Cc2nc(N)nc(C)c2C1 (stereo unspecified) | -14% | 3% | 25 | -1% | -14% | 5%
O=C1N=C(N2CCOCC2)S/C1=C/c1cccs1 | -26% | 0%[9.24 µM] | -22 | -21% | -19% | 1%
CC1(C)N=C(N)N=C(N)N1c1ccc(OCC(=O)Nc2ccccc2)c(Cl)c1 | 1.2µM* | 0.73µM* | -21 | 0% | 0.73µM* | 0.37µM*
Fc1ccc(N2CCN(Cc3ncc(-c4ccccc4)o3)CC2)cc1 | x | x | x | -40% | x | x
O=C(CCl)N(C/C=C/c1ccccc1)c1ccc2c(c1)OCCO2 | 3.7µM* | 10µM* | -115* | u | 6.5µM* | u
CCN1CCc2c(sc(NC(=O)c3ccc(S(=O)(=O)N4CC(C)OC(C)C4)cc3)c2C(N)=O)C1 (stereo unspecified) | -2% | -20% | 8 | u | -5% | -21%
Cc1noc(C)c1-c1ccc(C(=O)NCc2cccs2)c2occc12 | u | -21% | -9 | -4% | u | -25%
Cc1oc(-c2cccs2)nc1CC(=O)Nc1ccc(F)c(F)c1F | x | x | x | -23% | x | x
CCOc1cccc(C2C=C(c3ccc4c(c3)OCO4)NC(c3ccccc3F)N2)c1O (stereo unspecified) | 11µM* | x | x | x | 16µM* | x
Cc1ccnc2ncccc12 | -25% | x | x | x | -12% | x
Cc1cc(C)c2[nH]c(=S)cc(C)c2c1 | -21% | 5% | -9 | 6.3µM*! | -34% | 13%
CCCNC(=O)C1(C)CCCN(Cc2ccc3ccccc3c2)C1 (stereo unspecified) | u | 0% | 0 | 3% | 23µM* | u
CC(C)(C)C(=O)N1CCN(C(c2ccccc2)c2ccccc2)CC1 | u | 15% | -15 | x | 18µM* | 12%
Cc1ccc(CNc2ccc3nnc(C(C)C)n3n2)o1 | x | x | x | 44% | x | x
O=C(c1ccccc1)N(C(=O)c1ccccc1)c1ccccc1 | -20% | -26% | -3 | -13% | u | -23%
O=C(CC1CC2CCC1C2)NCCc1ccccn1 (stereo unspecified) | x | x | x | 15% | x | x
Cc1cccc(N2C(N)=C(C#N)C(C#N)(C#N)C2c2ccccc2)c1 (stereo unspecified) | 21µM* | -20% | -9 | u | 10µM* | -16%
COCCn1c(SCC(=O)N2CCc3ccccc3C2)nc2ccccc2c1=O | 21µM* | -2% | -2 | -6% | u | 8%
COc1ccc2[nH]c3c(c2c1)CCN1C(=O)N([C@@H](C)C(=O)NCc2c(F)cccc2Cl)C(=O)[C@]31C | 18µM* | -5% | -8 | 21% | u | -1%
CCOC(=O)c1oc2cc(OS(C)(=O)=O)ccc2c(=O)c1-c1ccc(OC)c(OC)c1 | x | x | x | -16% | x | x
C=CCOc1ccccc1C(=O)Nc1ccc(C#N)cc1 | x | x | x | -34% | x | x
CCc1cc(=O)oc2c3c(cc(OCC(=O)Nc4cccnc4)c12)OC(C)(C)CC3 | u | -1% | u | 6% | 15µM* | -20%
NC(=S)N/N=C\c1ccccc1OCc1ccccc1 | 29µM* | 0% | -5 | u | u | -10%
SMILES | TDP1 cell CPT | HT1080-NT tox | IL-1B inflam inh | 12-LOX inh | DT40 TDP1 no CPT | HT1080 IDH1KD tx
Cc1ccccc1OCCNC(=S)Nc1ccccc1 | 29µM* | -3% | -13 | u | 15µM* | -21%
Oc1c(N=Nc2ccccc2)sc2ccccc12 | -18% | -9% | 0 | -21% | -26% | -8%
CCOc1cc(C(=O)N2CCCN(c3cc(-c4ccc(F)cc4)[nH]n3)CC2)cc(OCC)c1OCC | x | x | x | 23% | x | x
COc1ccc(NC(C)C(=O)Nc2ccc(C(C)(C)C)cc2)cc1Cl (stereo unspecified) | 29µM* | u | -54* | -27% | u | u
CCC(O)CNC(=O)NC(=C(Cl)Cl)c1ccc(C)c(F)c1 (stereo unspecified) | u | -4% | -73* | 0% | 10µM* | -12%
CCCCC(CC)CNC(=O)c1[nH]c(C)c(C(C)=O)c1C (stereo unspecified) | u | 12% | 25 | 158% | 23µM* | -7%
COc1ccccc1-c1noc(CCC(=O)N2CCN(c3cc(C)ccc3C)CC2)n1 | u | -5% | 14 | -7% | 15µM* | -1%
NC(=O)c1nc(N2CCOCC2)nc(N2CCOCC2)n1 | 14µM* | -4% | -8 | 0% | 14µM* | -3%
CCCCn1c(SCC(=O)N2CCCc3ccccc32)nc2c1c(=O)n(C)c(=O)n2C | 18µM* | 5% | 22 | 16% | 22µM* | 7%
COc1ccc(C(O)c2ncc(-c3ccc(Cl)cc3)[nH]2)cc1 (stereo unspecified) | u | -9% | -3 | u | -21% | -11%
C[C@]12CC[C@@H]3c4ccc(O)cc4CC[C@H]3[C@@H]1CC[C@@H]2OC(=O)CCC(=O)O | 0.73µM* | -34% | 3 | u | 1% | -8%
Cc1ccc(NC(=O)c2cccc(N3CCCS3(=O)=O)c2)cc1 | u | x | x | -1% | -13% | x
O=[N+]([O-])/C(C(Cl)=C(Cl)Cl)=C(\Sc1ccccc1)N1CCCCC1 | 18µM* | -5% | -16 | u | 23µM* | -5%
CCCCN(C)S(=O)(=O)c1ccc(NC(=O)Cc2nc(-c3ccccc3)oc2C)cc1 | x | x | x | 17% | x | x
NS(=O)(=O)c1ccc(CCNC(=O)Cc2ccccc2[N+](=O)[O-])cc1 | -9% | -8% | 30 | -14% | -10% | -5%
O=C(NCC(=O)N1CCN(c2ccccc2O)CC1)c1ccc2c(c1)OCO2 | -11% | -4% | u | 32µM* | 4% | -1%

Assay outcomes deposited in PubChem BioAssay by National Center for Advancing Translational Sciences (NCATS).
